# From the supplement of paper PMC12494721
# Counter-ions that a name gives are not always drawn.
# Tests used:
# Conditions in all cases: incubation time: 27 h, anaerobic, 37 °C;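 for the amine columns active = adjusted P below 0.05 in both replicates with a change the same way and a mean fold change under 0.8 or over 1.25; inactive = the rest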
# [1] = tested on: Clostridium sporogenes DSM 1664; assay: growth (OD595) fold change vs plate DMSO controls (fold change (ratio)); higher = more growth
# How it was run: (§1)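 The reported measure is growth: the fold change against the median of DMSO controls on the plate. Absorbance at 595 nm from anaerobic 96-well mGAM cultures grown for 27 h at 37 °C was blank-subtracted, corrected for background with 20 µM compound solutions in water, and converted to OD with a calibration factor of 5. Fold changes above 1.5 appear as NA, and values are the mean of 2 biological replicates.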
# Escherichia coli IAI1 [2] = assay: as above
# How it was run: as §1
# [3] = tested on: Klebsiella aerogenes DSM 30053; assay: as above
# How it was run: as §1
# [4] = tested on: Ruminococcus gnavus DSM 108212; assay: as above
# How it was run: as §1
# [5] = tested on: Klebsiella aerogenes DSM 30053; assay: fold change of Histamine concentration vs plate DMSO controls (fold change (ratio)); higher = more amine produced, active = hit call of the paper (significant change in both replicates, either direction)
# How it was run: (§2)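 Each value is the fold change relative to DMSO-only wells on the same plate. Four gut bacterial strains were grown anaerobically in mGAM at 37 °C for 27 h in 80 µL wells, starting at OD 0.1 before a 1:1 dilution, with compounds at 20 µM final (sweeteners 50 µM). Whole cultures were extracted with cold acetonitrile/methanol containing 0.1% formic acid, centrifuged, and amines were quantified by LC–triple-quadrupole MS (dynamic MRM) against external calibration curves with within-batch drift correction. Values are means of 2 biological replicates.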
# [6] = tested on: Clostridium sporogenes DSM 1664; assay: fold change of Tryptamine concentration vs plate DMSO controls (fold change (ratio)); higher = more amine produced, active = hit call of the paper (significant change in both replicates, either direction)
# How it was run: as §2
# [7] = tested on: Ruminococcus gnavus DSM 108212; assay: as above
# How it was run: as §2
# Escherichia coli IAI1 [8] = assay: fold change of Putrescine concentration vs plate DMSO controls (fold change (ratio)); higher = more amine produced, active = hit call of the paper (significant change in both replicates, either direction)
# How it was run: as §2
# [9] = tested on: Klebsiella aerogenes DSM 30053; assay: as above
# How it was run: as §2
# Escherichia coli IAI1 [10] = assay: fold change of Cadaverine concentration vs plate DMSO controls (fold change (ratio)); higher = more amine produced, active = hit call of the paper (significant change in both replicates, either direction)
# How it was run: as §2
# [11] = tested on: Klebsiella aerogenes DSM 30053; assay: as above
# How it was run: as §2
# [12] = tested on: Ruminococcus gnavus DSM 108212; assay: fold change of 2-Phenylethylamine concentration vs plate DMSO controls (fold change (ratio)); higher = more amine produced, active = hit call of the paper (significant change in both replicates, either direction)
# How it was run: as §2
Structure (SMILES),growth [1],growth (Escherichia coli IAI1 [2]),growth [3],growth [4],fold change of Histamine concentration [5],fold change of Tryptamine concentration [6],fold change of Tryptamine concentration [7],fold change of Putrescine concentration (Escherichia coli IAI1 [8]),fold change of Putrescine concentration [9],fold change of Cadaverine concentration (Escherichia coli IAI1 [10]),fold change of Cadaverine concentration [11],fold change of 2-Phenylethylamine concentration [12]
COc1cnc(NS(=O)(=O)c2ccc(N)cc2)nc1 [Sulfameter] (20 µM),0.997,0.976,0.981,1.35,1.01 (inactive),0.945 (inactive),1.03 (inactive),1.01 (inactive),0.996 (inactive),1.03 (inactive),0.987 (inactive),1.01 (inactive)
C[C@H](N[C@@H](CCc1ccccc1)C(=O)O)C(=O)N1CCC[C@H]1C(=O)O [Enalaprilat dihydrate] (20 µM),0.89,0.971,0.996,1.16,1.04 (inactive),0.967 (inactive),1.04 (inactive),1 (inactive),1.01 (inactive),1.08 (inactive),0.991 (inactive),1.04 (inactive)
COc1ccc2c3c1O[C@H]1C[C@@H](O)C=C[C@@]31CCN(C)C2 [Galanthamine hydrobromide] (20 µM),0.93,1.06,1.04,0.846,1.01 (inactive),1.01 (inactive),1.01 (inactive),1.03 (inactive),1 (inactive),0.979 (inactive),0.999 (inactive),1 (inactive)
Cc1ccnc2c1NC(=O)c1cccnc1N2C1CC1 [Nevirapine] (20 µM),0.962,0.959,1.01,0.868,0.914 (inactive),1 (inactive),1.12 (inactive),0.955 (inactive),1.02 (inactive),1.02 (inactive),1.01 (inactive),1.12 (inactive)
CC1(C)[C@@H](OC(=O)CCC(=O)O)CC[C@]2(C)[C@H]3C(=O)C=C4[C@@H]5C[C@@](C)(C(=O)O)CC[C@]5(C)CC[C@@]4(C)[C@]3(C)CC[C@@H]12 [Carbenoxolone disodium salt] (20 µM),1.06,0.984,0.977,0.91,1.03 (inactive),0.925 (inactive),1.04 (inactive),1.04 (inactive),1.02 (inactive),0.999 (inactive),0.993 (inactive),1.07 (inactive)
CC(C(=O)O)c1ccc(N2Cc3ccccc3C2=O)cc1 (stereo not drawn) [Indoprofen] (20 µM),1.13,0.99,0.973,1.01,1.04 (inactive),1.03 (inactive),1.09 (inactive),0.977 (inactive),0.993 (inactive),0.998 (inactive),0.982 (inactive),1.11 (inactive)
CC(C)Nc1cccnc1N1CCN(C(=O)c2cc3cc(NS(C)(=O)=O)ccc3[nH]2)CC1 [Delavirdine] (20 µM),1.03,1.01,0.995,0.754,1.04 (inactive),0.965 (inactive),1.05 (inactive),0.984 (inactive),0.906 (inactive),1.04 (inactive),1.05 (inactive),1.04 (inactive)
COc1cc(NC(C)CCCN)c2ncccc2c1 (stereo not drawn) [Primaquine diphosphate] (20 µM),1.08,1.02,1.07,0.905,0.851 (inactive),1.03 (inactive),1.07 (inactive),1.03 (inactive),0.943 (inactive),1 (inactive),1.02 (inactive),1.09 (inactive)
COC(=O)C1=C(C)NC(C)=C(C(=O)OCC(C)C)C1c1ccccc1[N+](=O)[O-] (stereo not drawn) [Nisoldipine] (20 µM),0.851,1.13,1.02,0.871,0.949 (inactive),1.06 (inactive),0.899 (inactive),1.1 (inactive),1 (inactive),0.981 (inactive),1.01 (inactive),0.898 (inactive)
Cn1c(NCCN(CCO)CCCc2ccc([N+](=O)[O-])cc2)cc(=O)n(C)c1=O [Nifekalant] (20 µM),1.11,1.06,1.08,1.22,0.994 (inactive),1.01 (inactive),1.01 (inactive),1.04 (inactive),1.02 (inactive),0.971 (inactive),1.01 (inactive),0.997 (inactive)
CC(=O)O[C@@]12CO[C@@H]1C[C@H](O)[C@@]1(C)C(=O)[C@H](O)C3=C(C)[C@@H](OC(=O)[C@H](O)[C@@H](NC(=O)OC(C)(C)C)c4ccccc4)C[C@@](O)([C@@H](OC(=O)c4ccccc4)[C@H]21)C3(C)C [Docetaxel] (20 µM),0.864,1,1.03,1.05,1.05 (inactive),0.991 (inactive),1 (inactive),1.02 (inactive),1.01 (inactive),1.02 (inactive),0.998 (inactive),0.956 (inactive)
CCOc1cc(N)c(Cl)cc1C(=O)NCC1CN(Cc2ccc(F)cc2)CCO1 (stereo not drawn) [Mosapride] (20 µM),1.14,0.963,0.978,1.08,1.05 (inactive),1.03 (inactive),0.938 (inactive),0.985 (inactive),1.02 (inactive),0.998 (inactive),0.992 (inactive),0.936 (inactive)
COc1cc(-c2ccc(=O)[nH]n2)ccc1OC(F)F [Zardaverine] (20 µM),1.12,0.946,1.09,0.984,0.932 (inactive),0.971 (inactive),0.994 (inactive),0.953 (inactive),0.987 (inactive),1.01 (inactive),0.997 (inactive),0.952 (inactive)
O=C1CCc2ccc(OCCCCN3CCN(c4cccc(Cl)c4Cl)CC3)cc2N1 [Aripiprazole] (20 µM),1.06,1.03,0.979,1.07,1.16 (inactive),0.955 (inactive),0.781 (active),1.03 (inactive),1.01 (inactive),1.11 (inactive),0.976 (inactive),0.811 (inactive)
O=C(O)CN(CCN(CC(=O)O)CC(=O)O)CCN(CC(=O)O)CC(=O)O [Pentetic acid] (20 µM),1.27,1.04,1.04,1.05,1.08 (inactive),1.02 (inactive),1.01 (inactive),0.998 (inactive),1.02 (inactive),0.992 (inactive),0.989 (inactive),0.997 (inactive)
OC[C@H]1O[C@@H](n2cnc3cncnc32)[C@H](O)[C@@H]1O [Nebularine] (20 µM),0.985,0.971,1.01,0.831,0.982 (inactive),0.874 (inactive),0.943 (inactive),0.795 (inactive),1.01 (inactive),0.943 (inactive),0.998 (inactive),0.946 (inactive)
CN(C)c1ccc(O)c2c1C[C@H]1C[C@H]3[C@H](N(C)C)C(=O)C(C(N)=O)=C(O)[C@@]3(O)C(=O)C1=C2O [Minocycline hydrochloride] (20 µM),0.0113,0.0671,0.394,0.158,0.996 (inactive),0.0198 (active),0.14 (active),0.287 (active),0.866 (inactive),0.278 (active),0.681 (active),0.142 (active)
C=CCN1CCCC1CNC(=O)c1cc2nn[nH]c2cc1OC (stereo not drawn) [Alizapride hydrochloride] (20 µM),1.09,1.01,1.05,1.09,1 (inactive),0.964 (inactive),1.02 (inactive),0.994 (inactive),0.988 (inactive),0.998 (inactive),0.99 (inactive),1 (inactive)
O=C1[C@H](CC[C@H](O)c2ccc(F)cc2)[C@@H](c2ccc(O)cc2)N1c1ccc(F)cc1 [Ezetimibe] (20 µM),1.3,1.1,1.02,0.955,0.972 (inactive),0.796 (inactive),0.858 (inactive),1.02 (inactive),1 (inactive),0.987 (inactive),0.992 (inactive),0.832 (inactive)
NNCCc1ccccc1 [Phenelzine sulfate] (20 µM),0.965,0.99,1.02,1.01,1.05 (inactive),0.921 (inactive),0.995 (inactive),1.12 (inactive),0.977 (inactive),1.04 (inactive),1.03 (inactive),0.911 (inactive)
COc1ccc(CCC(=O)c2c(O)cc(O[C@@H]3O[C@H](CO)[C@@H](O)[C@H](O)[C@H]3O[C@@H]3O[C@@H](C)[C@H](O)[C@@H](O)[C@H]3O)cc2O)cc1O [Neohesperidin Dihydrochalcone (Nhdc)] (50 µM),1.25,0.987,1.01,1.05,1.02 (inactive),1.01 (inactive),0.995 (inactive),1.01 (inactive),1.02 (inactive),0.96 (inactive),0.99 (inactive),0.961 (inactive)
CC(=O)NS(=O)(=O)c1ccc(N)cc1 [Sulfacetamide sodic hydrate] (20 µM),0.934,0.995,0.974,0.888,1.02 (inactive),0.976 (inactive),1.06 (inactive),1.02 (inactive),0.996 (inactive),0.98 (inactive),0.993 (inactive),1.08 (inactive)
COC(=O)Nc1nc2cc(C(=O)c3ccccc3)ccc2[nH]1 [Mebendazole] (20 µM),1.04,1,1.11,0.629,0.962 (inactive),0.982 (inactive),1.01 (inactive),1.03 (inactive),0.987 (inactive),0.998 (inactive),1 (inactive),1.03 (inactive)
CC(NCCc1ccc(O)cc1)C(O)c1ccc(O)cc1 (stereo not drawn) [Ritodrine hydrochloride] (20 µM),0.998,0.987,0.985,0.697,0.979 (inactive),1 (inactive),1.02 (inactive),0.985 (inactive),1.01 (inactive),1.01 (inactive),1.01 (inactive),1.05 (inactive)
